Assay results from PubChem BioAssay AID485270 (The Scripps Research Institute Molecular Screening Center, 2010).
Hit rate of the full screen: of about 330,000 compounds, about 5,800 (1.8%) were called active. This is one part of a sample in which actives are shown more often than they occur. Cut-off read from the data, not from the text of the source: active = inhibition mostly above about 38% (no sharp cut-off); inactive = mostly below about 40%.

What follows are molecules tested against Orexin/Hypocretin receptor type 1 (Homo sapiens) (UniProt O43613) (assay: blocks the human orexin 1 receptor (AID 485270;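 note: 0% = agonist challenge alone and 100% = reference antagonist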)). Conditions: OX1R-expressing cells, FRET antagonist read-out; at 6.6 µM; stronger effect = higher value.
Orexin/Hypocretin receptor type 1 (Homo sapiens), sequence (O43613 whole entry, looked up): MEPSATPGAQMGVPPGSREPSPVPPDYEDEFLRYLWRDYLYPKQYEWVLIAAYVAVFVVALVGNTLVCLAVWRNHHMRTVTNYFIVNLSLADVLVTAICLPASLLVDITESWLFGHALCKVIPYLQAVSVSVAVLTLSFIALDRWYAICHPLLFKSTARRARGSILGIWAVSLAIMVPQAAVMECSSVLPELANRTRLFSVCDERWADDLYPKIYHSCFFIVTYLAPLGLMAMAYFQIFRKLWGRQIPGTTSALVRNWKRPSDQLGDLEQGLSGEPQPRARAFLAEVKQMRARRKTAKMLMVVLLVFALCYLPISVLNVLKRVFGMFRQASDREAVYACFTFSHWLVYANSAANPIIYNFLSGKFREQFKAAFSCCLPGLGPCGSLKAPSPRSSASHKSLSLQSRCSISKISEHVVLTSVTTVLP

inhibition, active:
CC1(C)CN(c2ccc(-c3ccnc4ncnn34)cc2)C1=O 41.3%
COc1ccc(C(=O)COC(=O)c2ccc([N+](=O)[O-])s2)cc1OC 38.5%
O=C1NC(=O)C2C1C(c1ccc([N+](=O)[O-])cc1)=NN2Cc1ccccc1 (stereo not given) 75.4%
CN=C1C=C/C(=N/N=c2\ccn(O)cc2C)C=C1C 58.6%
COc1ccccc1NC(=O)CN(c1ccccc1OC)S(=O)(=O)c1ccccc1 75.8%
COc1cccc(/C=C/c2ccc3ccccc3n2)c1OC(C)=O 92%
CCN(CC)c1ccc(C(=O)c2cnc(/N=C/N(C)C)s2)cc1 66.5%
O=[N+]([O-])c1c(NCCO)cc(Sc2nc3ccccc3s2)c2nonc12 90.3%
CC(=O)Oc1ccc(C(C)=O)c2c1OCCO2 88.7%
O=C(N/N=C/c1c[nH]c2ccccc12)c1cc2ccccc2o1 65.5%
O=C(CC(O)(C(F)(F)F)C(F)(F)F)Nc1ccc(Cl)c(Cl)c1 68.7%
Cc1cc(C)cc(NC(=O)C2CCCN2S(=O)(=O)c2cccc3cccnc23)c1 (stereo not given) 89.3%

inhibition, inactive:
CC[C@]12c3[nH]c4cc(CCC(=O)N(C)C)ccc4c3CCN1C(=O)[C@@H](CC(=O)NCCCN(C)C)C[C@@H]2C(=O)N1CCN(C(=O)c2ccco2)CC1 -2.47%
CCCOc1ccc(Cn2c(O)cc(=O)[nH]c2=O)cc1 6.66%
COC(=O)c1ccc(C)c(NC(=O)Cn2c(C)csc2=O)c1 2.56%
CC1CCCCC1NC(=O)COc1ccc(C#N)cc1 (stereo not given) 1.71%
O=C(Nc1ccccc1F)c1ccc(Cn2cc(Br)cn2)cc1 8.12%
Cc1ccc(C(=O)NNC(=O)CSc2nnc3ccccn23)cc1 0.4%
CC(NC(=O)c1ccccc1C(=O)O)c1ccc(-n2ccnc2)cc1 (stereo not given) 14.7%
O=[N+]([O-])c1ccc(NCCCO)c(C(F)(F)F)c1 28.9%
CC(NC(=O)c1ccccc1SCC(=O)N1CCCC1)c1ccccc1 (stereo not given) 6.4%
CCOC(=O)CSc1ccccn1 2.08%
Cc1ccc(CNC(=O)COC(=O)C2CCC2)cc1 8.9%
O=C(NCCc1ccc(F)cc1)c1ccc2nccnc2c1 9.11%
Cn1c(N)c(C(=O)COC(=O)c2cccc(S(=O)(=O)N3CCOCC3)c2)c(=O)n(C)c1=O 13.1%
Cc1cccc(C(=O)N[C@H](C(=O)NCc2cccs2)C(C)C)c1 11.5%
COc1ccc2nc3n(c(=O)c2c1)-c1ccc(Cl)cc1C(=O)NC3Cc1ccccc1 (stereo not given) 7.22%
CCC1(CC)Cc2ccccc2-c2nc3ccccc3c(=O)n21 8.19%
CN(CCc1ccccc1)C(=O)c1cccc(NC(=O)Cc2ccc([N+](=O)[O-])cc2)c1 14.3%
O=C(COC(=O)c1cccnc1Cl)Nc1ccc(S(=O)(=O)N2CCOCC2)cc1 7%
Cc1cccc(NC(=O)c2sc3nc(N4CCOCC4)c4c(c3c2N)CCCC4)c1 4.35%
Cc1cccc(NC(=O)NC(=S)NC(=O)c2ccccc2)c1 39.1%
Cc1cc(N2CCCC2)ccc1NC(=O)COc1ccc(Cl)cc1 8.39%
Cc1csc(=O)n1CC(=O)Nc1ccc(S(C)(=O)=O)cc1 7.39%
Cc1ccc(NC(=O)c2ccc(Cl)nc2)cc1S(=O)(=O)N1CCOCC1 5.02%
O=S(=O)([N-]c1nc2ccccc2nc1-[n+]1ccc(Cc2ccccc2)cc1)c1ccc(Br)s1 20.8%
COc1ccc(/C(O)=C2/C(=O)C(=O)N(CCCN(C)C)C2c2ccccc2)cc1OC (stereo not given) 4.51%
Cc1ccc(S(=O)(=O)Nc2ccc(F)c(S(=O)(=O)N3CCOCC3)c2)cc1 21.7%
O=C(COc1ccccc1F)NNC(=O)c1cc(Br)ccc1Cl 12.4%
C[C@H](CO)N1C[C@H](C)[C@H](CN(C)CC2CC2)Oc2ccc(NC(=O)CCN3CCOCC3)cc2C1=O -2.5%
O=C(NCCCN1CCOCC1)c1ccc(N2CCCC2)c([N+](=O)[O-])c1 52.4%
COc1cccc(/C=N/Nc2ncc(C(F)(F)F)cc2Cl)c1O 9.55%
COc1cc(SC#N)ccc1N=Cc1c(C)[nH]n(-c2ccc(C)cc2)c1=O 14.1%
CCOCc1c(C(=O)N2CCN(Cc3ccc(Br)s3)CC2)oc2ccccc12 5.32%
NCC(=O)c1cccc2ccc[n+]([O-])c12 10.5%
O=C(O)c1ccccc1CSc1nc2ccccc2s1 5.76%
CC1(C)C[C@H]2C3=CCC4[C@@]5(C)CC[C@H](O)[C@](C)(CO)C5CC[C@@]4(C)[C@]3(C)C[C@@H](O)[C@@]2(CO)[C@@H](O)[C@@H]1O (stereo not given in full) 6.35%
CCc1cccc2c(=O)c(C(=O)NCCCOC)c[nH]c12 21.4%
S=C(NC1CCCCC1)NN1CCOCC1 18.3%
O=C(Nc1cc(S(=O)(=O)N2CCOCC2)ccc1N1CCOCC1)c1c(F)cccc1Cl 8.73%
N/C(=N\OC(=O)CCc1ccccc1)c1ccc(Cl)cc1 18.5%
COC(=O)C1CCN(C(=O)COC(=O)c2cc(S(=O)(=O)N3CCOCC3)ccc2C)CC1 -3.08%
CSc1ccccc1OCc1cc(C(=O)N2C[C@H]3CC[C@H]2C3)no1 38.3%
COc1cccc(NC(=O)CN(C)C(=O)c2cc(C3CC3)nn2-c2ccccc2)c1 14%
O=C(NCc1ccc2c(c1)OCO2)c1c(-c2ccsc2)sc2ccccc12 35.8%
